Source: PubChem BioAssay (NCI)
Values joined by “and” are separate entries in the source; they are usually repeats but may differ in a detail not shown here. Identical values can stand only once. About 83,000 compounds went through this panel and 20% of them were active in at least one assay; those are over-represented in the sample as a whole.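 96-well plates, one dose, 48 hours. Percent growth reported; active if below 10.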 Active and inactive are the calls of the source.

The compounds below were run on UACC-257 melanoma (assay: NCI-60 one-dose screen, 48 h (100 = growth as untreated, 0 = no growth, -100 = all killed)). Conditions: 10 µM unless noted.

SMILES | growth
COc1ccc(C/C(C)=C(/c2ccc(OCCN3CCCC3)cc2)c2ccc(OC(=O)NCc3ccccc3)cc2)cc1 | 107% (inactive)
CCN(CC)CCOc1ccc(/C(=C(\Cl)c2ccccc2)c2ccccc2)cc1 | -57.9% (active) and 45.8% (inactive)
Cc1ccc(/C=C2\COc3ccc(O)c(O)c3C2=O)cc1 | 10.1% (inactive)
COc1ccc2c(c1)oc1c(C)c3c(c(C)c12)C(=O)N(Nc1ccccc1)C3=O | 109% (inactive)
CCC(=C(c1ccc(OCCCN(C)C)cc1)c1ccc(OCCCN(C)C)cc1)c1ccc(Cl)cc1 | -77.1% (active)
CCOC(=O)c1c(-c2ccc(C)cc2)c(C#N)c(=O)n(-c2cccc(C(F)(F)F)c2)c1N | 101% (inactive)
S=c1nc(CS)[nH]c2ccccc12 | 95.9% (inactive)
O=C(N/N=C/c1ccc(O)cc1O)c1cccc(Nc2ccnc(C(F)(F)F)c2)c1 | 36.3% (inactive)
CCN(CC)CCCN1C(=O)c2c(c(C)c3c(oc4cc(OC)ccc43)c2C)C1=O | 114% (inactive)
Cc1ccc(NC(=O)c2ccc(CN3CCN(C)CC3)cc2)cc1Nc1nccc(-c2cccnc2)n1 | 97.2% (inactive) and 29.6% (inactive)
COc1cc(/C=C2/C=C(c3ccc(C(C)(C)C)cc3)N(CCc3ccc(S(N)(=O)=O)cc3)C2=O)cc(OC)c1OC | 62.2% (inactive)
O=c1c(/C=C/c2ccco2)nnc2sc(Nc3ccc(Cl)cc3)nn12 | 104% (inactive)
Nc1[nH]nc(Nc2ccccc2)c1-c1nc2ccccc2s1 | 50.6% (inactive)
CCCCCCCCn1ccc2cc(NC(=O)CN3CCN(c4nc(C)cc(N5CCCCC5)n4)CC3)ccc21 | 115% (inactive)
CC/C(=C(/c1ccc(O)cc1)c1ccc(OCCN2CCCCCC2)cc1)c1ccc(Cl)cc1 | 87.3% (inactive)
C=C(C)[C@@H]1CC[C@]2(C(=O)N3CCN(C)CC3)CC[C@]3(C)[C@H](CC[C@@H]4[C@@]5(C)CC(CCCNC(C)=O)(CCCNC(C)=O)[C@H](OC(C)=O)C(C)(C)[C@@H]5CC[C@]43C)[C@@H]12 | 109% (inactive)
CCN(c1cc(-c2ccc(CN3CCC(/C=C/S(=O)(=O)c4ccccc4)CC3)cc2)cc(C(=O)NCc2c(C)cc(C)[nH]c2=O)c1C)C1CCOCC1 | 75.4% (inactive)
Nc1nc(N)c2c(n1)NC(c1ccc(Cl)cc1)CC(c1cccc(Nc3ccncc3)c1)=N2 (stereo not drawn) | 52.3% (inactive)
C=C(c1ccc(C(=O)O)cc1)c1cc2c(cc1C)C(C)(C)CCC2(C)C | 94.9% (inactive) and 90.3% (inactive)

SMILES | growth
O=C1OCC2=C1C(c1cccc([N+](=O)[O-])c1)c1cc3c(cc1N2CCO)CCC3 (stereo not drawn) | 69.9% (inactive)
CCN(CC)/C([O-])=c1\cccc\c1=C1\N=C(c2ccccc2)N=C1[n+]1ccc(-c2ccccc2)cc1 | 92.9% (inactive)
Cc1nc(-n2[nH]c(=O)ccc2=O)sc1N=Nc1ccccc1 | 109% (inactive)
Cc1ccc(-c2nc3nc(-c4ccccc4)nc(N4CCCNCC4)c3o2)cc1 | 4.04% (active)
O=C([C@H]1C[C@H]1c1ccc(S(F)(F)(F)(F)F)cc1)N1CCN(c2cc(Cl)ccc2C(F)(F)F)CC1 | 94.9% (inactive)
OB(O)c1ccsc1-c1nc2ccc3[nH]ncc3c2c2c1CCCC2 | 85.5% (inactive)
CC[C@]12CN3CCc4c([nH]c5ccccc45)[C@@](C(=O)OC)(c4cc5c(cc4OC)N(C)[C@H]4[C@@](O)(C(=O)OC)[C@H](OC(C)=O)[C@]6(CC)C=CCN7CC[C@]54[C@@H]76)CC(C3)[C@H]1O2 (stereo partly drawn) | 42.3% (inactive)
COC(=O)N/N=C/c1c[n+]([O-])c2ccccc2[n+]1[O-] | 95.1% (inactive)
Cn1ccnc1CN1CCSC(C(=O)Nc2ccccc2)C1 (stereo not drawn) | 79.6% (inactive)
CCNC(=O)Oc1ccc(/C(=C(/C)Cc2ccc(OC)cc2)c2ccc(OCCN(CC)CC)cc2)cc1 | -56.3% (active)
Cc1ccc(-c2nc(C#N)c(S(=O)(=O)N(C)C)o2)cc1 | 94.8% (inactive)
COCCn1cc(-c2nc(-c3cn(CCOC)c4ncccc34)cs2)c2ccccc21 | 88% (inactive)
Nc1nc2ccccc2c2c(=O)c3ccc(Cl)cc3sc12 | 105% (inactive)
CC[C@]1(O)CC2CN(CCc3c([nH]c4ccccc34)C(C(=O)OC)(c3cc4c(cc3OC)N(C=O)[C@H]3[C@@](O)(C(=O)OC)[C@H](OC(C)=O)[C@]5(CC)[C@@H]6C[C@@H]6CN6CC[C@]43[C@@H]65)C2)C1 (stereo partly drawn) | 53.2% (inactive)
CN1CCN(CCCN2c3ccccc3Sc3ccc(Cl)cc32)CC1 | -34.7% (active) and 53.2% (inactive)
Nc1ncc(-c2ccc3ncnc(N4CCc5ccc(Cl)cc54)c3c2)cc1C(F)(F)F | 29.3% (inactive)
CC(C)(C)c1cc(NC(=O)Nc2ccc(-c3cn4c(n3)sc3cc(OCCN5CCOCC5)ccc34)cc2)no1 | 4.5% (active) and -6.8% (active)
CC1(Cc2ccccc2)CC2=C(C(=O)O1)C(c1ccccc1)NC(=O)N2 (stereo not drawn) | 101% (inactive)
COc1cc(C=O)ccc1Oc1ccc([N+](=O)[O-])cc1[N+](=O)[O-] | 90% (inactive)
